Holding throughout (test): protein binding microarray; high values mean tight binding
Common to all, as to conditions: dsDNA, one strand shown

Assay [1] concerns the target RELARELA (p65 homodimer) (Homo sapiens, UniProt Q04206 1-307).
The target of assay [2] is p50p50 homodimer (Homo sapiens, UniProt P19838 7-356).
Assay [3] deals with T1, p52p52 homodimer (Homo sapiens, UniProt Q00653 4-332).
T1 sequence: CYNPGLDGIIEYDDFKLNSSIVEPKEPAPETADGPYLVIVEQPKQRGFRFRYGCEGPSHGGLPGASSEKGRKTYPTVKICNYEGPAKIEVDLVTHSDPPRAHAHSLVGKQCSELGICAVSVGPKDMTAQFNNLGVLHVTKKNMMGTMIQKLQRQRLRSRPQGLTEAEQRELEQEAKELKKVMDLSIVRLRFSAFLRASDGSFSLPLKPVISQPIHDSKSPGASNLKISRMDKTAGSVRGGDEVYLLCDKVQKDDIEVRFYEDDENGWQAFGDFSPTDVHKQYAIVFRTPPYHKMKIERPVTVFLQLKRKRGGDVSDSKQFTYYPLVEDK

The target in assay [4] is RELA (p65) subunit of heterodimer;p50 subunit (Homo sapiens;Homo sapiens, UniProt Q04206;P19838 1-307;7-356).
In assay [5] the target is RELA (p65) subunit of heterodimer;p52 subunit (Homo sapiens;Homo sapiens, UniProt Q04206;Q00653 1-307;4-332).
The target in assay [6] is RELB subunit;p50 subunit (Homo sapiens;Homo sapiens, UniProt Q01201;P19838 120-401;7-356).
Assay [7] concerns the target T2, RELB subunit;p52 subunit (Homo sapiens;Homo sapiens, UniProt Q01201;Q00653 120-401;4-332).
T2 sequence 1: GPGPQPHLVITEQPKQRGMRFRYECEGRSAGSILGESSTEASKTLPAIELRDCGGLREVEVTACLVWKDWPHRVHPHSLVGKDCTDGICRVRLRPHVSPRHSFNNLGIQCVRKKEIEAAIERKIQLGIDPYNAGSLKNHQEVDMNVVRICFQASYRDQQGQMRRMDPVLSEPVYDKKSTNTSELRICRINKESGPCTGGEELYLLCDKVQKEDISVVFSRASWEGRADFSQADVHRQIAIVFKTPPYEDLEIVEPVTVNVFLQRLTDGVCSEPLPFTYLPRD
T2 sequence 2: T1 sequence

Assay [8] deals with C-Rel subunit;p50 subunit (Homo sapiens;Homo sapiens, UniProt Q04864;P19838 1-285;7-356).
The target in assay [9] is T3, C-Rel subunit;p52 subunit (Homo sapiens;Homo sapiens, UniProt Q04864;Q00653 1-285;4-332).
T3 sequence 1: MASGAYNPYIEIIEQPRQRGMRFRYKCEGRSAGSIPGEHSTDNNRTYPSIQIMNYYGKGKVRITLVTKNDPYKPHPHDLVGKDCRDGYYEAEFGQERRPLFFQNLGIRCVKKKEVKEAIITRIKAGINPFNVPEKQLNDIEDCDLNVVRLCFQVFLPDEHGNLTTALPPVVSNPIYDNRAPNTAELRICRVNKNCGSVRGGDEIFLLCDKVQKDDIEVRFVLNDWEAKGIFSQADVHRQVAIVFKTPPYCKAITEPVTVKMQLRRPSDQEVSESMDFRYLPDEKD
T3 sequence 2: T1 sequence

Chain of p50p50 homodimer (P19838 7-356): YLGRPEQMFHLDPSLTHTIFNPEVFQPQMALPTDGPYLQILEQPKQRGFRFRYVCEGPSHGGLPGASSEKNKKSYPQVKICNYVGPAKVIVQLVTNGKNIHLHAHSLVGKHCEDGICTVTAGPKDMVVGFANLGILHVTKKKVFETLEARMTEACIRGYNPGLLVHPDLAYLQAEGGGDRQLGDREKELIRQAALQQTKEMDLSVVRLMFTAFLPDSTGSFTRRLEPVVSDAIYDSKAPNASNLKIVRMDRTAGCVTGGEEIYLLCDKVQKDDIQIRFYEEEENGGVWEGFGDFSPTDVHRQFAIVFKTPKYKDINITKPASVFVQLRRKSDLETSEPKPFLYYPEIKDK
Chain of RELA (p65) subunit of heterodimer;p50 subunit (Q04206 1-307, chain 1 of 2): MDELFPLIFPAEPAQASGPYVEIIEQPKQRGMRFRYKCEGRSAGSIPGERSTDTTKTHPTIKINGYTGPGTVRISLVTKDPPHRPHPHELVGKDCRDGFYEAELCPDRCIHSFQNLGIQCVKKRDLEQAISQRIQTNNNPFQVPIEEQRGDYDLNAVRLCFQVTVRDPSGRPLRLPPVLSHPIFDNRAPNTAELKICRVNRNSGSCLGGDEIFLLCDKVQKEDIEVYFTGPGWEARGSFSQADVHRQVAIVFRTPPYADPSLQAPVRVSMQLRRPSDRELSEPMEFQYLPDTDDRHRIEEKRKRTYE
Chain of RELA (p65) subunit of heterodimer;p50 subunit (P19838 7-356, chain 2 of 2): as the sequence (P19838 7-356) above
Chain of RELARELA (p65 homodimer) (Q04206 1-307): as the sequence (Q04206 1-307, chain 1 of 2) above

Turning to GGGGTAACCCT, the binding signal in assay [1] is 1.24 z-score; in assay [2] it was 0.343 z-score; in assay [3] it was 1.02 z-score; in assay [4], 0.666 z-score; in assay [5], 1.02 z-score; in [6], 0.227 z-score. Further, the binding signal in assay [7] was 0.871 z-score; in assay [8], 0.285 z-score; in assay [9], 0.871 z-score.

In the case of CAAATTCCCCC, the binding signal came to 2.31 z-score in assay [1]; 1.64 z-score in [2]; 2.63 z-score in assay [3]; 2.41 z-score in assay [4]; 2.32 z-score in [5]; 2.69 z-score in [6]. In addition, the binding signal came to 2.35 z-score in assay [7], 1.89 z-score in assay [8] and 2.65 z-score in assay [9].

Turning to CAATACATCCC, the binding signal in [1] is -0.0719 z-score; in assay [2], -0.836 z-score; in assay [3], -0.518 z-score; in assay [4], -0.774 z-score; in [5], -0.7 z-score; in assay [6] it was -0.646 z-score. Besides, the binding signal in assay [7] was -0.575 z-score; in assay [8], -0.971 z-score; in [9], -0.69 z-score.

Take CGAGAGCCCCT: the binding signal in assay [1] is -0.807 z-score; in assay [2] it was 0.741 z-score; in assay [3] it was 0.297 z-score; in assay [4], 0.363 z-score; in assay [5], 0.418 z-score; in assay [6], 0.502 z-score. The binding signal in [7] was found to be 0.576 z-score; in assay [8], 0.0988 z-score; in assay [9], 0.379 z-score.

As for CAAAATATCCC, the binding signal was 0.764 z-score in [1]; 0.4 z-score in assay [2]; 0.253 z-score in [3]; 0.376 z-score in assay [4]; 0.346 z-score in assay [5]; 0.128 z-score in assay [6]. The binding signal is 0.342 z-score in [7], 0.0335 z-score in assay [8] and 0.411 z-score in [9].

Turning to GAAAGTTCCCT, the binding signal in assay [1] was determined as 0.999 z-score; in [2] it was 1.15 z-score; in assay [3] it was 1.11 z-score; in assay [4] it was 1.12 z-score; in [5] it was 1.03 z-score; in assay [6], 0.985 z-score. The results for the binding signal in assay [7], in assay [8] and in assay [9] were 0.987 z-score, 0.705 z-score and 0.73 z-score, respectively.

For AGGGTGGTCCC, the binding signal was -0.0899 z-score in [1]; 0.541 z-score in assay [2]; 0.435 z-score in [3]; 0.249 z-score in assay [4]; 0.357 z-score in assay [5]; 0.251 z-score in assay [6]. In addition, the values for the binding signal in assay [7], in [8] and in assay [9] were 0.266 z-score, 0.364 z-score and 0.427 z-score, respectively.

These data come from publication PMC3218832.
